Test results from PubChem BioAssay (NCI).
This is part of a sample that, as a whole, favours compounds with a hit. Of some 83,000 tested, about 20% had one in any assay.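 Growth was measured after 48 h exposure to one concentration of compound in 96-well plates. Values under 10 count as active.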 A number with no mark means an inactive call. Calls of active or inactive are those of the source.

tested on: ACHN renal; assay: NCI-60 one-dose screen, 48 h (100 = growth as untreated, 0 = no growth, -100 = all killed); settings: 10 µM unless noted

Question: Nc1ccc(C2=Nc3cccc4cccc(c34)S2)cc1 was tested. Which growth did it give?
Answer: The growth was 81.3%.

Question: Which growth does the source give for COc1cc2c(cc1OCCCOc1ccc(-c3cc4ccccc4c4ccccc34)cc1)N=C[C@@H]1CCCN1C2=O here?
Answer: Its growth is -85.3% (active).

Question: Which growth does the source give for O=C(CCc1nnc(Cn2ccnc2)o1)c1nc2ccccc2[nH]1 here?
Answer: The growth was 107%.

Question: How did the growth turn out when O=C(COC(=O)[C@H](C[Se][Se]C[C@H](NC(=O)c1ccc(Br)cc1F)C(=O)OCC(=O)c1ccc(F)cc1)NC(=O)c1ccc(Br)cc1F)c1ccc(F)cc1 was run?
Answer: Its growth is -75.7% (active).

Question: How did the growth turn out when COc1ccc2[nH]cc(/C=C3/C(=O)Nc4ccc(Cl)cc43)c2c1 was run?
Answer: Its growth is 18.2%.

Question: How did the growth turn out when Cc1cccc(Cl)c1NC(=O)c1ccc2nc(NC(=O)NC3CC(C)(C)NC(C)(C)C3)sc2c1 was run?
Answer: Its growth is 94.9%.

Question: How did the growth turn out when NNC(=O)C1CC2c3ccccc3C1c1ccccc12 (centres undefined) was run?
Answer: The growth was 117%.

Question: For Cn1[nH]cc(/C=N/C(N)=O)c1=O, which growth is on record?
Answer: Its growth is 109%.

Question: COc1ccc2[nH]c(-c3ccccc3)cc2c1 was tested. Which growth did it give?
Answer: Its growth is 101%.

Question: Which growth does the source give for CCCCn1c(Cc2ccc(Cl)cc2)nc2cc(OC)c(OC)cc2c1=O here?
Answer: The growth was 75.8%.

Question: For c1coc([C@@H]2C[C@@H]3Cc4ccc5ccccc5c4N2O3)c1, which growth is on record?
Answer: Its growth is 107%.

Question: CC(O)c1nc2c(c(=O)n(C)c(=O)n2C)n1C (centres undefined) was tested. Which growth did it give?
Answer: The growth was 105%.

Question: Which growth does the source give for Nc1ccccc1-c1ccc([N+](=O)[O-])cc1 here?
Answer: The growth was 46.1%.

Question: With C=C(C[C@](O)(C(=O)/C=C/c1ccc(Cl)cc1)C(=O)OC)c1ccccc1 as the molecule, how does the growth read?
Answer: Its growth is 72.2%.

Question: How did the growth turn out when N#Cc1ccc(NC(=O)Nc2ccc(Oc3ccc(NC(=O)Nc4ccc(C#N)cc4)cc3)cc2)cc1 was run?
Answer: Its growth is 23.1%.

Question: Which growth does the source give for Oc1ccc(Cc2ccc(O)c(C3CC(c4ccc(Cl)cc4)=NN3)c2)cc1C1CC(c2ccc(Cl)cc2)=NN1 (centres undefined) here?
Answer: Its growth is 16.5%.

Question: Which growth does the source give for CCC1=C(c2ccc(OC)cc2)C(C)Oc2cc(OC(C)=O)ccc21 (centres undefined) here?
Answer: Its growth is 88%.

Question: Which growth does the source give for COc1ccc(/C=N\Nc2ccc([N+](=O)[O-])cn2)cc1OC here?
Answer: Its growth is -3.48% (active).

Question: How did the growth turn out when COc1ncc(-c2ccc3nccc(C#CCN4CCN(S(C)(=O)=O)CC4)c3c2)cc1NS(=O)(=O)c1ccc(F)cc1F was run?
Answer: The growth was 13.2%.

Question: How did the growth turn out when O=C(Nc1ccc(Cl)cc1)Nc1ccc(Nc2nncc3ccccc23)cc1 was run?
Answer: Its growth is 22.4%.

Question: How did the growth turn out when Cc1cc(NC(=O)c2ccc(N)cc2)ccc1N=Nc1ccc2c(O)c(N=Nc3ccc(Cl)c(S(=O)(=O)O)c3)c(S(=O)(=O)O)cc2c1 was run?
Answer: Its growth is 71.5%.

Question: With CCC(CCC(C)C1CCC2C3CC=C4CC(O)CCC4(C)C3CCC12C)C(C)C (centres undefined) (tested in a mixture with another compound) as the molecule, how does the growth read?
Answer: The growth was 88%.

Question: For CCN1CCN(c2cc(-c3cn[nH]c3-c3cc(C)cc(OC)c3)nc(-c3cccnc3)n2)CC1, which growth is on record?
Answer: Its growth is 73.7%.

Question: For Cc1ccc(NC(=O)Nc2ccc(-c3cccnc3)cc2N2CCC(CO)CC2)cc1, which growth is on record?
Answer: Its growth is 81.2%.

Question: Which growth does the source give for Cc1c(C(N)=O)sc2ncn(CC(=O)Nc3ccc(Cl)cc3)c(=O)c12 here?
Answer: Its growth is 108%.

Question: For COc1cc(/C=C/c2nnc(-c3cc(-c4ccccc4)n[nH]3)o2)cc(OC)c1OC, which growth is on record?
Answer: The growth was 91.3%.

Question: Which growth does the source give for N#Cc1cnc2cc(OC[C@H](O)CO)c(NC(=O)CC3CSSC3)cc2c1Nc1ccc(OCc2cccc(F)c2)c(Cl)c1 here?
Answer: Its growth is 20.8%.

Question: Which growth does the source give for COc1ccc(/C=N/NC(=O)c2ccc(S(C)(=O)=O)cc2)cc1OC here?
Answer: Its growth is 102%.

Question: Which growth does the source give for O=C1OC(c2ccc(-c3ccccc3)cc2)=C/C1=C/c1cccs1 here?
Answer: Its growth is 85.7%.

Question: With CCOC(=O)C1=C(C)N2C(=NC3=C(CCC/C3=C\c3ccc(Cl)cc3)C2c2ccc(Cl)cc2)S1 (centres undefined) as the molecule, how does the growth read?
Answer: Its growth is 16.6%.

Question: How did the growth turn out when COc1cc(C2C=C(c3ccc(C)cc3)Nc3nc(SC)[nH]c(=O)c32)ccc1Oc1ccnc2cc(Cl)ccc12 (centres undefined) was run?
Answer: The growth was 55.6%.

Question: Oc1ccccc1C=Nc1ccccc1N=Cc1ccccc1O.[Cu+2] was tested. Which growth did it give?
Answer: The growth was 57.3%.

Question: Which growth does the source give for CN(CC(=O)N(Cc1ccc(C2CCCCC2)cc1)c1ccc(C(=O)O)cc1)S(=O)(=O)c1c(F)c(F)c(F)c(F)c1F here?
Answer: Its growth is 68.7%.

Question: With Cc1cc(C(C)(C)c2cc(C)c(O)c(CN(C)C)c2)cc(CN(C)C)c1O as the molecule, how does the growth read?
Answer: Its growth is 86.2%.

Question: O=C1CCCN1C1CCN(Cc2cc3ccccc3[nH]c2=O)c2ccccc21 (centres undefined) was tested. Which growth did it give?
Answer: The growth was 89.1%.

Question: How did the growth turn out when CCOC(=O)/C=C(/C)Sc1cc(O)c2ccccc2c1O was run?
Answer: The growth was 25.2%.

Question: COc1ccc(-c2cc(Cc3cccs3)c(=O)n(Cn3cncn3)n2)cc1 was tested. Which growth did it give?
Answer: Its growth is 97.6%.

tested on: CAKI-1 renal; assay: as above; settings: 10 µM unless noted

Question: Which growth does the source give for Nc1ccc(C2=Nc3cccc4cccc(c34)S2)cc1 here?
Answer: Its growth is 75.7%.

Question: For COc1cc2c(cc1OCCCOc1ccc(-c3cc4ccccc4c4ccccc34)cc1)N=C[C@@H]1CCCN1C2=O, which growth is on record?
Answer: The growth was -19.6% (active).

Question: With O=C(CCc1nnc(Cn2ccnc2)o1)c1nc2ccccc2[nH]1 as the molecule, how does the growth read?
Answer: The growth was 110%.

Question: Which growth does the source give for O=C(COC(=O)[C@H](C[Se][Se]C[C@H](NC(=O)c1ccc(Br)cc1F)C(=O)OCC(=O)c1ccc(F)cc1)NC(=O)c1ccc(Br)cc1F)c1ccc(F)cc1 here?
Answer: Its growth is -91.4% (active).

Question: Which growth does the source give for COc1ccc2[nH]cc(/C=C3/C(=O)Nc4ccc(Cl)cc43)c2c1 here?
Answer: The growth was 26.6%.

Question: Which growth does the source give for Cc1cccc(Cl)c1NC(=O)c1ccc2nc(NC(=O)NC3CC(C)(C)NC(C)(C)C3)sc2c1 here?
Answer: Its growth is 92%.

Question: NNC(=O)C1CC2c3ccccc3C1c1ccccc12 (centres undefined) was tested. Which growth did it give?
Answer: Its growth is 103%.

Question: With Cn1[nH]cc(/C=N/C(N)=O)c1=O as the molecule, how does the growth read?
Answer: Its growth is 109%.

Question: COc1ccc2[nH]c(-c3ccccc3)cc2c1 was tested. Which growth did it give?
Answer: Its growth is 99.1%.

Question: Which growth does the source give for CCCCn1c(Cc2ccc(Cl)cc2)nc2cc(OC)c(OC)cc2c1=O here?
Answer: The growth was 72.5%.

Question: With c1coc([C@@H]2C[C@@H]3Cc4ccc5ccccc5c4N2O3)c1 as the molecule, how does the growth read?
Answer: The growth was 84.7%.

Question: For CC(O)c1nc2c(c(=O)n(C)c(=O)n2C)n1C (centres undefined), which growth is on record?
Answer: Its growth is 89.2%.

Question: With Nc1ccccc1-c1ccc([N+](=O)[O-])cc1 as the molecule, how does the growth read?
Answer: Its growth is 30.3%.

Question: How did the growth turn out when C=C(C[C@](O)(C(=O)/C=C/c1ccc(Cl)cc1)C(=O)OC)c1ccccc1 was run?
Answer: The growth was 68.5%.

Question: For N#Cc1ccc(NC(=O)Nc2ccc(Oc3ccc(NC(=O)Nc4ccc(C#N)cc4)cc3)cc2)cc1, which growth is on record?
Answer: The growth was 33%.

Question: How did the growth turn out when Oc1ccc(Cc2ccc(O)c(C3CC(c4ccc(Cl)cc4)=NN3)c2)cc1C1CC(c2ccc(Cl)cc2)=NN1 (centres undefined) was run?
Answer: The growth was -49.4% (active).

Question: How did the growth turn out when CCC1=C(c2ccc(OC)cc2)C(C)Oc2cc(OC(C)=O)ccc21 (centres undefined) was run?
Answer: Its growth is 74.9%.

Question: For COc1ccc(/C=N\Nc2ccc([N+](=O)[O-])cn2)cc1OC, which growth is on record?
Answer: Its growth is 43.1%.

Question: Which growth does the source give for COc1ncc(-c2ccc3nccc(C#CCN4CCN(S(C)(=O)=O)CC4)c3c2)cc1NS(=O)(=O)c1ccc(F)cc1F here?
Answer: The growth was 4.01% (active).

Question: Which growth does the source give for O=C(Nc1ccc(Cl)cc1)Nc1ccc(Nc2nncc3ccccc23)cc1 here?
Answer: Its growth is 20.6%.

Question: Cc1cc(NC(=O)c2ccc(N)cc2)ccc1N=Nc1ccc2c(O)c(N=Nc3ccc(Cl)c(S(=O)(=O)O)c3)c(S(=O)(=O)O)cc2c1 was tested. Which growth did it give?
Answer: Its growth is 87.1%.

Question: For CCC(CCC(C)C1CCC2C3CC=C4CC(O)CCC4(C)C3CCC12C)C(C)C (centres undefined) (tested in a mixture with another compound), which growth is on record?
Answer: Its growth is 108%.

Question: How did the growth turn out when CCN1CCN(c2cc(-c3cn[nH]c3-c3cc(C)cc(OC)c3)nc(-c3cccnc3)n2)CC1 was run?
Answer: Its growth is 73.7%.

Question: How did the growth turn out when Cc1ccc(NC(=O)Nc2ccc(-c3cccnc3)cc2N2CCC(CO)CC2)cc1 was run?
Answer: The growth was 42.2%.

Question: With Cc1c(C(N)=O)sc2ncn(CC(=O)Nc3ccc(Cl)cc3)c(=O)c12 as the molecule, how does the growth read?
Answer: The growth was 40.6%.

Question: Which growth does the source give for COc1cc(/C=C/c2nnc(-c3cc(-c4ccccc4)n[nH]3)o2)cc(OC)c1OC here?
Answer: The growth was 89.4%.

Question: Which growth does the source give for N#Cc1cnc2cc(OC[C@H](O)CO)c(NC(=O)CC3CSSC3)cc2c1Nc1ccc(OCc2cccc(F)c2)c(Cl)c1 here?
Answer: Its growth is 70.1%.

Question: How did the growth turn out when COc1ccc(/C=N/NC(=O)c2ccc(S(C)(=O)=O)cc2)cc1OC was run?
Answer: Its growth is 89%.

Question: Which growth does the source give for O=C1OC(c2ccc(-c3ccccc3)cc2)=C/C1=C/c1cccs1 here?
Answer: Its growth is 81.7%.

Question: CCOC(=O)C1=C(C)N2C(=NC3=C(CCC/C3=C\c3ccc(Cl)cc3)C2c2ccc(Cl)cc2)S1 (centres undefined) was tested. Which growth did it give?
Answer: The growth was 62.3%.

Question: COc1cc(C2C=C(c3ccc(C)cc3)Nc3nc(SC)[nH]c(=O)c32)ccc1Oc1ccnc2cc(Cl)ccc12 (centres undefined) was tested. Which growth did it give?
Answer: Its growth is 67.8%.

Question: With Oc1ccccc1C=Nc1ccccc1N=Cc1ccccc1O.[Cu+2] as the molecule, how does the growth read?
Answer: The growth was 68.6%.

Question: For CN(CC(=O)N(Cc1ccc(C2CCCCC2)cc1)c1ccc(C(=O)O)cc1)S(=O)(=O)c1c(F)c(F)c(F)c(F)c1F, which growth is on record?
Answer: The growth was 89.9%.

Question: For Cc1cc(C(C)(C)c2cc(C)c(O)c(CN(C)C)c2)cc(CN(C)C)c1O, which growth is on record?
Answer: The growth was 79.6%.

Question: With O=C1CCCN1C1CCN(Cc2cc3ccccc3[nH]c2=O)c2ccccc21 (centres undefined) as the molecule, how does the growth read?
Answer: The growth was 79.3%.

Question: Which growth does the source give for CCOC(=O)/C=C(/C)Sc1cc(O)c2ccccc2c1O here?
Answer: Its growth is 46.1%.

Question: With COc1ccc(-c2cc(Cc3cccs3)c(=O)n(Cn3cncn3)n2)cc1 as the molecule, how does the growth read?
Answer: Its growth is 98.3%.
